From the supplement of paper PMC6555819

Test system: THRa:RXRa (NR concentration 90 nM, RXRa partner concentration 90 nM)
Assay: PBM binding z-score (relative to random genomic background probes); higher = stronger binding; sequences stand for … in GC…GCGATTGACAGCGTAGAATGAAGG
Summary of the method: (§1)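 Probes were double-stranded and carried 34-nt variable regions with direct-repeat seeds, single-nucleotide variants, half-site ablations and random human genomic background sequences, printed on custom Agilent 4×180K protein-binding microarrays. Arrays were incubated 1 h with ligand-free nuclear receptor dimers in PBS pH 7.4, 2% milk, 0.02% Triton X-100, 1 mM DTT, 0.2 mg/mL BSA and 0.4 mg/ml salmon testes DNA. Antibodies against each partner (one per run) detected binding, and scanned fluorescence was regression-normalized. Binding z-scores use the random background probes as reference.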

Row | Sequence | PBM binding z-score
1 | GCAGACACGTGAAACGCAGGTAACTCAGGGTGGC | 0.299
2 | TCATATAGGTAAATGCTAGGTGATAGTCCGATCT | 0.78
3 | AGAACAAGGGCACGCTGAGTTGATAGCAGAGTAG | 1.28
4 | CCTTACGGGTCACTTCAGGTTATAGCATCGGAGT | 5.04
5 | ATCGAAAGGTCGAAGGTGAATATACCCACCCGAA | 2.52
6 | CCTATTAGTTGACCATAAGGGCAGCCGAAGCTCG | 1.36
7 | GCTAGCAGGCCTTTTGGGTCACTCAATGACGGGC | 2.11
8 | CATAGCAGGCCAATCTGGGTCACTCAAGGCTTGA | 3.69
9 | CCAGACAGGTGAAAGGTGACTCAGTCTGGTACGC | 1.44
10 | TATCGGAGGACACGAAGGTCAGAGCTTTCCAGAG | 2.88
11 | AGAATGAGGTTATTAAGATCAGTGAATTGCGGTC | 2.17
12 | TCTCGGAGGACACGAGAGGTCAGAGCTCGACATC | 3.98
13 | ATTCAAAGTTCAGGACGAGGTAACGTAAAGCACG | 3.82
14 | CCAGACAGGTGAGAGGGTAACTCAGCCTCGATTA | 0.388
15 | TCGAGTAGGTTAGTCGGCGCATTCAGCCAACATA | -0.542
16 | CAAATTAGGTCAAGAGGTCAAAGTCCGCTTCCCG | 4.42
17 | GCTAGCAGGCCATATGGGTCACTCAATGACGGGC | 1
18 | TCCTGTAGATCAGCAGGTTAAGAAAGCTGGCCAA | 0.129
19 | ATCGAAAGGTCGAGGTGAATATAGAGAAAGGGAA | 2.95
20 | ACAGACAGGTGATTAAGGTAACTCAGGCTATCAT | 2.77

Row | Sequence | PBM binding z-score
21 | AGTCGAAGTTCACTAGGTAACGTAAGATTCAGCT | 1.05
22 | CGAACTAGGTCAAGGACAGTCAATCTCCGCACGC | 3.19
23 | TCGAGGAGGTTACCAATGGGGCATTCAGCTTTCT | 1.06
24 | TCATATAGGTAAATGCTATGTGAAAGTCCGATCT | 0.0535
25 | ACTAGCAGGCCAAGGTTGGGTCACTCAAACAAAG | 2.04
26 | GCTGCTAGGTCAGGTAGGTCAGCTAACGGGTACG | 2.78
27 | TCTTGTAGATCACGCAGGTTAAGAAAGCCTGAGT | 0.601
28 | CCGACTGGGGCAAGGTTAGCATAACGCACAGCCA | 0.333
29 | TAGCCTAGGTCATTGGTCCAGTATAGTACGCATC | 2.84
30 | CAAACTAGGTCAAAGGTCAAAGTGGAGCCAACCA | 4.71
31 | CGAACCAGGGCATGAGTTGATAGCAAATGCCGAT | 0.518
32 | CGAACTAGGTCATTGTCAGGACAGTGAATAGTAA | 4.27
33 | ATACCAAGGTGATCGTGACGTCGTTGATACTAAC | 1.05
34 | TCTTGTAGATCAAGCAGGTTAACAAAGCCTGAGT | 0.705
35 | CCTACTGGGCCACGAAAGGTCAATGATTCAGTGA | 3.66
36 | ATCTCTAGGTAAAGATAGTTCGGTGAATGCAAAT | 0.322
37 | TCTATTAGTTGAAGGACAACCGACGAGTCCGTTT | 0.552
38 | TCTAGTAGATCAAGCAGGTTAAGAAAGCCTGAGT | 0.0974
39 | ATACCATGGTGATCGTGAGGTCGTTGATACTAAC | 2.48
40 | CCTACTGGGCGATCAGGTCATTGATATCAACGTT | 2.74

Test system: THRa homodimer (NR concentration 90 nM)
Assay: as above
Summary of the method: as §1

Row | Sequence | PBM binding z-score
41 | GCAGACACGTGAAACGCAGGTAACTCAGGGTGGC | -0.673
42 | TCATATAGGTAAATGCTAGGTGATAGTCCGATCT | 0.138
43 | AGAACAAGGGCACGCTGAGTTGATAGCAGAGTAG | -0.108
44 | CCTTACGGGTCACTTCAGGTTATAGCATCGGAGT | 1.29
45 | ATCGAAAGGTCGAAGGTGAATATACCCACCCGAA | 0.227
46 | CCTATTAGTTGACCATAAGGGCAGCCGAAGCTCG | 0.892
47 | GCTAGCAGGCCTTTTGGGTCACTCAATGACGGGC | 0.611
48 | CATAGCAGGCCAATCTGGGTCACTCAAGGCTTGA | 0.366
49 | CCAGACAGGTGAAAGGTGACTCAGTCTGGTACGC | 0.239
50 | TATCGGAGGACACGAAGGTCAGAGCTTTCCAGAG | 0.977
51 | AGAATGAGGTTATTAAGATCAGTGAATTGCGGTC | 0.753
52 | TCTCGGAGGACACGAGAGGTCAGAGCTCGACATC | 1.64
53 | ATTCAAAGTTCAGGACGAGGTAACGTAAAGCACG | 2.01
54 | CCAGACAGGTGAGAGGGTAACTCAGCCTCGATTA | 0.0769
55 | TCGAGTAGGTTAGTCGGCGCATTCAGCCAACATA | -0.648
56 | CAAATTAGGTCAAGAGGTCAAAGTCCGCTTCCCG | 2.88
57 | GCTAGCAGGCCATATGGGTCACTCAATGACGGGC | -0.658
58 | TCCTGTAGATCAGCAGGTTAAGAAAGCTGGCCAA | -0.526
59 | ATCGAAAGGTCGAGGTGAATATAGAGAAAGGGAA | 0.862
60 | ACAGACAGGTGATTAAGGTAACTCAGGCTATCAT | 1.93

Row | Sequence | PBM binding z-score
61 | AGTCGAAGTTCACTAGGTAACGTAAGATTCAGCT | -0.0118
62 | CGAACTAGGTCAAGGACAGTCAATCTCCGCACGC | 1.96
63 | TCGAGGAGGTTACCAATGGGGCATTCAGCTTTCT | -0.297
64 | TCATATAGGTAAATGCTATGTGAAAGTCCGATCT | 0.0976
65 | ACTAGCAGGCCAAGGTTGGGTCACTCAAACAAAG | 0.571
66 | GCTGCTAGGTCAGGTAGGTCAGCTAACGGGTACG | 0.866
67 | TCTTGTAGATCACGCAGGTTAAGAAAGCCTGAGT | -0.33
68 | CCGACTGGGGCAAGGTTAGCATAACGCACAGCCA | -0.266
69 | TAGCCTAGGTCATTGGTCCAGTATAGTACGCATC | 1.47
70 | CAAACTAGGTCAAAGGTCAAAGTGGAGCCAACCA | 1.88
71 | CGAACCAGGGCATGAGTTGATAGCAAATGCCGAT | -0.382
72 | CGAACTAGGTCATTGTCAGGACAGTGAATAGTAA | 2.09
73 | ATACCAAGGTGATCGTGACGTCGTTGATACTAAC | 0.655
74 | TCTTGTAGATCAAGCAGGTTAACAAAGCCTGAGT | -0.265
75 | CCTACTGGGCCACGAAAGGTCAATGATTCAGTGA | 0.66
76 | ATCTCTAGGTAAAGATAGTTCGGTGAATGCAAAT | 0.197
77 | TCTATTAGTTGAAGGACAACCGACGAGTCCGTTT | 0.684
78 | TCTAGTAGATCAAGCAGGTTAAGAAAGCCTGAGT | -0.707
79 | ATACCATGGTGATCGTGAGGTCGTTGATACTAAC | 1.85
80 | CCTACTGGGCGATCAGGTCATTGATATCAACGTT | 2.18
